12-LOX inh = inhibitors of human 12S-lipoxygenase ALOX12 | Potency, µM (doses to about 108 µM), inactives show at the highest dose activity change, negative = inhibition, most hits filed as inhibitors | purified 12hLO, xylenol orange hydroperoxide absorbance | P18054 | 580,000 compounds, 1.1% hits; further: potency means the concentration at half of the fitted maximal effect
Target sequence (P18054 whole entry, looked up): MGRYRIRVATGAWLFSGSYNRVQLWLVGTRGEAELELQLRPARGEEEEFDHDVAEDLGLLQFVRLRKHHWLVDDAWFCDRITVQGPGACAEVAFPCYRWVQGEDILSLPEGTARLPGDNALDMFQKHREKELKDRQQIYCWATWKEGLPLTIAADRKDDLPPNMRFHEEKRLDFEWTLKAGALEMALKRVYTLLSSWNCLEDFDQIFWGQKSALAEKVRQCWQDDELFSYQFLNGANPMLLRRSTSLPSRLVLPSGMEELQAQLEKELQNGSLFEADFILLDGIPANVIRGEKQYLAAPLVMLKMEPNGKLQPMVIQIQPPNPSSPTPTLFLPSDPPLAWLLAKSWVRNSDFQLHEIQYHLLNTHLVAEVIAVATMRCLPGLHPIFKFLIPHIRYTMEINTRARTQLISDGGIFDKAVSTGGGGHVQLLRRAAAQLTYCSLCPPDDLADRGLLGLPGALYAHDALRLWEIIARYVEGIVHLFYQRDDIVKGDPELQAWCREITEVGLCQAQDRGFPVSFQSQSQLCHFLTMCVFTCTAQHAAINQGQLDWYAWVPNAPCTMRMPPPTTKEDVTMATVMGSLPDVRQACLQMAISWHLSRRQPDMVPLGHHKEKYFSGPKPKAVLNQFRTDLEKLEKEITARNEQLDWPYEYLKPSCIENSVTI
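Purified human 12hLO at 150 nM in 25 mM Hepes, 0.01% Triton X-100, pH 7.0, preincubated 15 min at room temperature with compound. Reaction started with 40 uM arachidonic acid, 30 min at room temperature. Hydroperoxide measured by Fe-xylenol orange, 573/405 nm absorbance ratio.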
HT1080 IDH1KD tx = kills HT-1080 cells with IDH1 knockdown | 360,000 compounds, 2% hits | Potency, µM (doses to about 46.1 µM), inactives show top-dose activity, negative = toxicity, actives largely listed as cytotoxic | HT-1080 IDH1 knockdown viability, ATP luminescence, 48 h | AID 686971;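 further: potency means the concentration at half of the fitted maximal effect; 0% = DMSO wells and -100% = cell-free medium wells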
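Knockdown cells (IDH1KD HT-1080) received compounds 2 h after plating at 750 cells/well and were kept 48 h at 37 °C in 5% FBS RPMI. A CellTiter-Glo luminescence read gave % activity for curve fitting.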
TDP1 cell noCPT = qHTS for Inhibitors of human tyrosyl-DNA phosphodiesterase 1 (TDP1): qHTS in cells in absence of CPT | DT40 Tdp1-/- hTDP1 cells, no CPT, ATP luminescence, 48 h | 420,000 compounds, 15% hits | Potency, µM (titrated, usually from 46.2 µM), inactives show at the highest dose activity change, negative = growth inhibition, most hits filed as inhibitors; further: potency means the concentration at half of the fitted maximal effect; nearly all actives have a fitted effect of over 55% in size
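Chicken DT40 Tdp1-/- cells complemented with human TDP1, screened without camptothecin (DMSO vehicle only), 400 cells/well. Compounds pin-transferred, cells incubated at 37 °C for at least 48 hr. Growth read as ATP-dependent luminescence (CellTiter-Glo, 30 min at RT).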
IL-1B inflam inh = blocks inflammasome-driven IL-1 beta release. THP-1 LPS/ATP IL-1B secretion, AlphaLISA, 16 h; hits give low values. 360,000 compounds, 4.7% hits. AID 743279. activity change, % at 57.5 µM; in the data active means activity change below about -50%; inconclusive means mostly about -30% to -49%
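Secreted IL-1B measured by AlphaLISA bead assay after 16 h compound exposure of THP-1 cells; compounds (final up to 57.5 uM) added 1 h before LPS (250 ng/mL) and ATP (1.25 mM) stimulation; lower signal means less secretion.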
HT1080NT lethal = kills 2HG-producing HT-1080-NT fibrosarcoma cells; HT-1080-NT fibrosarcoma viability, CellTiter-Glo ATP luminescence, 48 h; Potency, µM (series often up to 46.1 µM), for the others: at the highest dose activity, negative = less viability, usual class: cytotoxic; 360,000 compounds, 1.6% hits; AID 686970;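 further: NT is the 2HG producing partner of a matched IDH1 knockdown line; potency means the concentration at half of the fitted maximal effect; 0% = DMSO-treated cells and -100% = media-only wells without cells; nearly all actives have a fitted effect of over 55% in size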
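750 cells/well, RPMI + 5% FBS; 2 h settle, compound pin-transfer, 48 h at 37 degrees C. CellTiter-Glo 10 min RT, luminescence. Normalized to DMSO and media-only wells.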
DT40 TDP1 CPT = DT40-hTDP1 cell growth loss with CPT; AID 686979; Potency, µM (titrated, usually from 46.2 µM), inactives show top-dose activity change, negative = growth inhibition, usual class: inhibitors; chicken DT40 Tdp1-/-;hTDP1 cells + 20 nM CPT, ATP luminescence, 48 h; 420,000 compounds, 12% hits; further: potency means the concentration at half of the fitted maximal effect; nearly all actives have a fitted effect of over 55% in size
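Chicken DT40 Tdp1-/- cells stably complemented with human TDP1 were seeded at 400 cells/well in medium containing 20 nM camptothecin, exposed to pin-transferred compounds, and grown at 37 °C for at least 48 hr. Viability was read as ATP luminescence.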
* marks the source's active call; other numbers are inactive results; u = inconclusive; x = no result shown; [ ] = remark or other dose. This is one part of a sample in which hits are shown more often than they occur. Unless noted, the call rests on the fitted dose curve; in most records, active means well fitted curve in the direction sought with a large enough effect; inconclusive means small, poorly fitted or top-dose-only effect, or another doubt; inactive means no such curve, though single readings can be large; an effect the other way counts as inactive or inconclusive. Unless noted, on the % scale 0 is the no-effect control and ±100 the full control effect.

SMILES | 12-LOX inh | HT1080 IDH1KD tx | TDP1 cell noCPT | IL-1B inflam inh | HT1080NT lethal | DT40 TDP1 CPT
CC(C)(C)c1nnc2sc(SCC(=O)c3ccc(Cl)cc3)nn2c1=O | x | 20% | u | u | 16% | -24%
Cc1cccc(N2CCN(C(=O)c3cc(S(=O)(=O)N(C)C)ccc3N3CCCC3)CC2)c1C | -2% | -18% | u | -58* | -17% | u
N=c1c(C(=O)NC2CCCCC2)cc2c(=O)n3ccccc3nc2n1CCc1ccccc1 | -24% | 2% | 21µM* | 40 | -1% | u
C[C@H](NC(=O)c1nc[nH]c1C(=O)N[C@@H](Cc1ccccc1)C(=O)OCc1ccccc1)C(=O)OCc1ccccc1 | 8% | -8% | 23µM* | 10 | -16% | u
O=C(NCCCNC(=O)c1cc(Cl)ccc1Cl)c1nc2ccccc2c(=O)[nH]1 | 16% | x | x | x | x | x
CCOc1ccc(C(C(=O)NC2CCCCC2)N(C(=O)c2cnccn2)c2cccs2)cc1 (stereo not drawn) | -12% | x | x | x | x | x
O=C(COc1ccc(F)cc1)Nc1cccc2cccnc12 | 4% | x | x | x | x | x
CC(=O)c1cccc(OCC(=O)N2CCN(c3ccc(C(F)(F)F)cn3)CC2)c1 | -3% | 11% | 15µM* | -2 | 10% | u
COc1cc2nc(N3CCCCC3)nc(NC3CCN(Cc4ccccc4)CC3)c2cc1OC | x | 10µM* | 3.2µM* | x | 14µM* | 5µM*
COc1ccc(CN2CCN(c3ncnc4c3CCC4)CC2CCO)c(C)c1C (stereo not drawn) | 33% | x | x | x | x | x
Cn1c(=O)c2c(SCC(=O)NCc3ccco3)nc(-c3ccccc3Cl)nc2n(C)c1=O | u | 0% | 23µM* | 3 | -1% | u
CC(C)c1nc2sc3c(=S)nc[nH]c3c2c2c1CCC2 | u | 0% | 23µM* | 41 | -2% | u
Cn1ccnc1C(NC(=O)Nc1ccccc1)c1ccccc1F (stereo not drawn) | -1% | x | x | x | x | x
Cc1ccc(N2CCN(C(=O)c3cnn(-c4ccc(F)cc4F)c3C3CCN(C(=O)OC(C)(C)C)CC3)CC2)c(C)c1 | -17% | x | 23µM* | x | x | 16µM*
O=C(NN=C1CCCCCC1)c1cc(-c2ccccc2)nc2ccccc12 | 26% | u | 15µM* | 44 | -26% | 16µM*
Cc1cnnn1-c1ccc(C(=O)CCl)cc1 | u | 1% | 2.6µM* | -109* | 1% | 2.3µM*
CC(C)N(Cc1ccccc1)C(=O)CN1C(=O)COc2ccc(S(=O)(=O)N3CCCCCC3)cc21 | u | -5% | 13µM* | -21 | -12% | 15µM*
Cc1cccc(N2CCN(C(=O)CSCc3ccc(F)cc3)CC2)c1C | -23% | x | u | x | x | u
C=CCn1c(C)cc(C(=O)COc2nncc3ccccc23)c1C | 0% | -2% | 7.3µM* | -4 | -6% | 8.2µM*
Clc1ccc(/C=C/c2ccc3ccccc3n2)c(Cl)c1 | x | x | u | x | x | -6%
O=C(c1ccc(CSc2nc3ccncc3n2Cc2cccc(F)c2)cc1)N1CCCCCC1 | -5% | x | 16µM* | x | x | u
O=C(c1nc(-c2ccncc2)no1)N1CCN(c2ccc(F)cc2)CC1 | 2% | x | x | x | x | x
CCCCNc1c(-c2ccc(-c3ccc(C(C)=O)cc3)c(OC)c2)nc2cnccn12 | x | u | u | 0 | u | 10µM*
Cc1ccc2nc(-c3ccc(NC(=O)CN(c4ccccc4C)S(C)(=O)=O)cc3)sc2c1 | -4% | -22% | 15µM* | -28 | -5% | 21µM*
Cc1ccc(/C=N/NC(=O)c2n[nH]c3c2CCCC3)cc1 | 248% | 0.13µM* | 0.92µM* | x | 0.16µM* | 0.82µM*
SMILES | 12-LOX inh | HT1080 IDH1KD tx | TDP1 cell noCPT | IL-1B inflam inh | HT1080NT lethal | DT40 TDP1 CPT
CC(=O)Nc1ccc(N2C(=O)CC(Sc3nc4ccccc4s3)C2=O)cc1 (stereo not drawn) | -2% | 1% | u | 21 | 4% | u
COc1cc(/C=N/NC(=O)c2c(C)nnn2-c2nonc2N)ccc1O | -11% | -24% | -9% | -1 | u | 4%
CCOC(=O)Cc1csc(NC(=O)c2ccc(N3CCOCC3)cc2[N+](=O)[O-])n1 | u | -1% | u | -22 | -1%[9.24 µM] | 23µM*
O=C(Nc1cccc(NC(=O)c2ccc([N+](=O)[O-])o2)c1)c1ccco1 | -7% | 10µM* | 5.2µM* | -90* | 18µM* | 5.8µM*
CCCC(=O)C1=C(N(C)c2ccccc2)CC(C)(C)CC1=O | u | 14% | -12% | 13 | 2% | u
O=C(NN=Cc1ccc(Cl)cc1Cl)c1ccccc1 | u | -14% | u | -29 | -11% | -25%
CC1=C(c2ccc(C)c(C)c2)S(=O)(=O)N=C1N1CCC(C(=O)NC2CCCC2)CC1 | -5% | x | x | x | x | x
COC(=O)[C@]12CCCCC=C1N(Cc1cccc3ccccc13)C(=O)[C@H](CC(=O)N1CCC(c3ccccc3)CC1)C2 | 0% | -10% | 15µM* | -26 | -3% | u
O=C(NCCCNC(=O)c1cc2ccccc2[nH]1)c1ccc(F)cc1 | 3% | x | x | x | x | x
Cc1ccccc1N1Cc2c(NCc3cccc(Cl)c3)ncnc2N(C)CC1=O | 32% | x | x | x | x | x
COc1ccc(OC)c(C2C(C(C)=O)=C(C)Nc3ncnn32)c1 (stereo not drawn) | -27% | 17% | 0% | 8 | 15% | 1%
COc1cc(O)cc(O)c1C(=O)/C=C/c1ccccc1 | u | -13% | 15µM* | -106* | -16% | 15µM*
O=[N+]([O-])/C(C(Cl)=C(Cl)Cl)=C(\Sc1ccccc1)N1CCCCC1 | u | -5% | 23µM* | -16 | -5% | 18µM*
O=C(O)Cc1ccc2c(c1)[nH]c1ccccc12 | -1% | x | x | x | x | x
COCCn1c(SC2CCCCC2=O)nnc1-c1ccncc1 (stereo not drawn) | -15% | 21% | -14% | 13 | 20% | -10%

Assay outcomes: PubChem BioAssay, National Center for Advancing Translational Sciences (NCATS)
